# Test results published in PubChem BioAssay.
# Results filed as inconclusive are left out. The source made the active and inactive calls. Unless noted, no rule for the calls is given here.
# How the values were obtained:
# [1] = blockers of polyQ-driven CASP3 activation – cell-based (AID 1583); conditions: polyglutamine-induced caspase-3 activation, cell assay; stronger effect = higher value;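 tested at 10 µM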
# [2] = yeast 75Q aggregation reduction – 75Q-TubU reporter (AID 1593); conditions: Yeast 75Q polyglutamine aggregation reporter
# [3] = blockers of cytochrome c efflux from mitochondria – biochemical, purified mitochondria (AID 1603); conditions: stronger effect = lower value;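 also: mouse liver mitochondria challenged with calcium chloride; signal normalized to the plate average as 100%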
# [4] = polyglutamine aggregate formation blockers (AID 1604); conditions: polyglutamine-induced protein aggregation inhibition assay; stronger effect = higher value; tested at 2.5 µM
# [5] = glutamate transport activators, MN-1 cells, MN-1 cell line (AID 1612); conditions: MN-1 motor neuron cells, stronger effect = higher value;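 also: tested at 1 µM final; 0% = mean of DMSO vehicle wells on each plate; positive means more glutamate uptake than control and negative means less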
# [6] = 75Q-TubH aggregate inhibition, S. cerevisiae, yeast (AID 1616); conditions: S. cerevisiae 75Q-TubH polyglutamine aggregation suppression; stronger effect = higher value
# [7] = tested on: Aerobactin synthetase IucA (Klebsiella pneumoniae hvKP1); experiment: IucA enzyme inhibition, primary screen, biochemical, Spectrum library (AID 1346200); conditions: malachite green pyrophosphate, A620, at 8 µM, stronger effect = lower value;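 also: 100% = wells without compound and 0% = wells lacking enzyme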
# [8] = blockers of cellular phospholipid synthesis – cell-based, LOPAC library, screen 4, primary screen (AID 1347384); conditions: animal cells, phospholipid biosynthesis inhibition screen; at 10 µM
# [9] = viability loss in pontine glioma line – cell-based, SU-DIPG-XVII, MIPE5.0, CellTiter-Glo, qHTS, dose response (AID 1347060; cut-off not given, nearly all actives have AC50 up to about 26 µM;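 as to AC50: cells exposed to compound for 48 hours before viability readout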); conditions: CellTiter-Glo ATP luminescence
# [10] = viability loss in pontine glioma line – cell-based, SU-DIPG-XIII, MIPE5.0, CellTiter-Glo, qHTS, dose response (AID 1347064; cut-off not given, nearly all actives have AC50 up to about 23 µM;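 as to AC50: cells exposed to compound for 48 hours before the viability read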); conditions: CellTiter-Glo ATP luminescence
# [11] = viability loss in pontine glioma line – cell-based, SU-DIPG-XXV, MIPE5.0, CellTiter-Glo, qHTS, dose response (AID 1347065; cut-off not given, nearly all actives have AC50 up to about 26 µM;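 also: cells exposed to compound for 48 hours before ATP readout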); conditions: CellTiter-Glo ATP luminescence
# [12] = JHH-DIPG-1 glioma cell viability, MIPE5.0 library, CellTiter-Glo luminescence, qHTS (AID 1347067; cut-off not given, nearly all actives have AC50 up to about 26 µM;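 also: cells exposed to compound for 48 hours before readout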); conditions: JHH-DIPG-1 glioma viability, CellTiter-Glo ATP luminescence
# [13] = growth inhibition of DIPG cells – cell-based, MIPE5.0 library, qHTS (AID 1347068; cut-off not given, nearly all actives have IC50 up to about 30 µM;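 as to IC50: cells exposed to compound for 48 hours before viability readout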); conditions: SU-DIPG-XXV viability
# [14] = target: Mitogen-activated protein kinase 7 (Homo sapiens) (UniProt Q13164); experiment: Gal4-ERK5 driven luciferase induction – cell-based, HTS, primary screen (AID 1508626;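 active = luciferase signal above three times the same-plate solvent-only control wells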;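 also: luciferase driven by Gal4-ERK5 fusion binding five Gal4 sites before minimal TATA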); conditions: HeLa Gal4-ERK5 transactivation, 18 h, at 5 µM, stronger effect = higher value
# Chain of Mitogen-activated protein kinase 7 (Homo sapiens) (Q13164 whole entry, looked up, the tested form may be a part): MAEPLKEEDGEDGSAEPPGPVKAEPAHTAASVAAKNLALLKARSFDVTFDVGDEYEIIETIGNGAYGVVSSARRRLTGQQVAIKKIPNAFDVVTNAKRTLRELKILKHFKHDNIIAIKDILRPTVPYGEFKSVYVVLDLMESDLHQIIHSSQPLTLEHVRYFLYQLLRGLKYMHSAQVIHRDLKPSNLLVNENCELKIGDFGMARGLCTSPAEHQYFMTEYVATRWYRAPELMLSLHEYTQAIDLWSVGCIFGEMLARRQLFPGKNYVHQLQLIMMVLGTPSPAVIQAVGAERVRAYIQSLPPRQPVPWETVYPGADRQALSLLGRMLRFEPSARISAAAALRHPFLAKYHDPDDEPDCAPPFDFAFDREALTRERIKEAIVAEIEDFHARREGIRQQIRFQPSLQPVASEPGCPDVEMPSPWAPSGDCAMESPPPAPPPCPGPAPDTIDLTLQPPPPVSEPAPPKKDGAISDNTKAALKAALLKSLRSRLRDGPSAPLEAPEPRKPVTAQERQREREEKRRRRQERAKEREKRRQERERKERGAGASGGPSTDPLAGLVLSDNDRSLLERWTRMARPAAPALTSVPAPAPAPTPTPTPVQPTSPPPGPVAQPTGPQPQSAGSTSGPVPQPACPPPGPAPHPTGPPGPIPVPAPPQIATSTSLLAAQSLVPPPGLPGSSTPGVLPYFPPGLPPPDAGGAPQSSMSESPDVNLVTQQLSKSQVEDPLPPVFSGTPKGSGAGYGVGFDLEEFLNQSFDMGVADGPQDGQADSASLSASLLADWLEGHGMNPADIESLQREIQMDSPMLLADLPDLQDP
# [15] = target: ATP-dependent translocase ABCB1 (Homo sapiens) (UniProt P08183); experiment: P-glycoprotein substrate transport blockade – cell-based (AID 377; in the data active = fluorescence slope change above about 50%); conditions: MDR1-expressing cells, fluorescent substrate accumulation slope; stronger effect = higher value; concentration not given here
# Chain of ATP-dependent translocase ABCB1 (Homo sapiens) (P08183 whole entry, looked up): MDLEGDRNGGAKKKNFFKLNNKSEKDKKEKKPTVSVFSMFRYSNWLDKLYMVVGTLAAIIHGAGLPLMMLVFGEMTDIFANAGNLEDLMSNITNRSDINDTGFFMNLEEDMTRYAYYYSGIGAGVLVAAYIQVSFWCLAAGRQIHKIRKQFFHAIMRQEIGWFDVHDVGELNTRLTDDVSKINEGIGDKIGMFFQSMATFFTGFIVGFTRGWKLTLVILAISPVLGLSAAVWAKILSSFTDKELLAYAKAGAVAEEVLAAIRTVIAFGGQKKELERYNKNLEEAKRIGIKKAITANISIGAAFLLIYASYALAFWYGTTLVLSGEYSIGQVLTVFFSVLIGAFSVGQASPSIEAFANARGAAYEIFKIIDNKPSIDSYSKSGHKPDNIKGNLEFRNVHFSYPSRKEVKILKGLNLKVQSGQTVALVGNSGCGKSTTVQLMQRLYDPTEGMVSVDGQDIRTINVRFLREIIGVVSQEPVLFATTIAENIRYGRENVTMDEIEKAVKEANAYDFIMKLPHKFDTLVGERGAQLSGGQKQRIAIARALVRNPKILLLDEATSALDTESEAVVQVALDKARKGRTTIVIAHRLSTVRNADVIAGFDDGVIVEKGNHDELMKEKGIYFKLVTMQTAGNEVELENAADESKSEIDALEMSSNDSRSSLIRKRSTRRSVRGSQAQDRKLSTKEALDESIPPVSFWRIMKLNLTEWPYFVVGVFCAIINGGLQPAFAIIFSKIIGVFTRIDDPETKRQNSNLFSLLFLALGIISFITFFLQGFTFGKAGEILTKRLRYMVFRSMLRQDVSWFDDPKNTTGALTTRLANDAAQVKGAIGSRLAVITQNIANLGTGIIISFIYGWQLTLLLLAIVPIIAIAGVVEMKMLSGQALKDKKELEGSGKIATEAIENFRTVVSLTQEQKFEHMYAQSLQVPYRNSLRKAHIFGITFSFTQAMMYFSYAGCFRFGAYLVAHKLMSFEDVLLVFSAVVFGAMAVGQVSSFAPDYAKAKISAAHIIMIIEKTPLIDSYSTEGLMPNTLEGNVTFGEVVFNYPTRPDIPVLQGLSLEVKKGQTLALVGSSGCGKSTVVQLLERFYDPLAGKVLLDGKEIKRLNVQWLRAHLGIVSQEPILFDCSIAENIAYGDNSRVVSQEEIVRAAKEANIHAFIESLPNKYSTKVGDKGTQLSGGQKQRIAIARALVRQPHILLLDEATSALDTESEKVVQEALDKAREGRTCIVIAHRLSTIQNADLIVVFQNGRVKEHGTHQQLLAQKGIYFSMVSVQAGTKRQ
# [16] = tested on: Aerobactin synthetase IucA (Klebsiella pneumoniae); experiment: inhibition of K. pneumoniae IucA enzyme – biochemical, Tocris library, absorbance (AID 1345561); conditions: purified IucA enzyme assay, absorbance (OD) read-out; stronger effect = lower value; concentration not given here;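 also: 100% = enzyme without compound and 0% = no enzyme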
# [17] = viability loss in pontine glioma line – cell-based, SU-DIPG-IV, MIPE4.0, CellTiter-Glo, qHTS, dose response (AID 1347063; cut-off not given, nearly all actives have AC50 up to about 30 µM;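 also: compound exposure lasted 48 hours before the viability readout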); conditions: CellTiter-Glo ATP luminescence
# [18] = growth inhibition of DIPG cells – cell-based, MIPE4.0 library, CellTiter-Glo luminescence, qHTS (AID 1347066; cut-off not given, nearly all actives have AC50 up to about 30 µM;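 also: cells exposed to compound for 48 hours before readout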); conditions: SU-DIPG-VI viability, CellTiter-Glo ATP luminescence
# [19] = viability loss in pontine glioma line – cell-based, SU-DIPG-XIII, MIPE4.0, CellTiter-Glo, qHTS, dose response (AID 1347061; cut-off not given, nearly all actives have AC50 up to about 37 µM;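 also: cells exposed to compound for 48 hours before readout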); conditions: CellTiter-Glo ATP luminescence
structure (smiles),measurement,setting,value
CN(C)C(=S)SSC(=S)N(C)C,inhibition,[1],37.5%
same,score,[2],0.02
same,cytochrome c release ratio,[3],3.47
same,inhibition of aggregation,[4],-16.7%
same,glutamate uptake change,[5],7.76%
same,aggregation suppression score,[6],0.0152
same,activity remaining,[7],97.7% (inactive)
COc1ccc2c(c1OC)C(=O)O[C@H]2[C@@H]1c2cc3c(cc2CCN1C)OCO3,outcome,[8],inactive
COP(=S)(OC)Oc1ccc(Sc2ccc(OP(=S)(OC)OC)cc2)cc1,activity remaining,[7],118% (inactive)
COc1cccc2c1C(=O)c1c(O)c3c(c(O)c1C2=O)C[C@@](O)(C(=O)CO)CC3OC1CC(N2CCOC(OC)C2)C(O)C(C)O1 (some centres undefined),AC50,[9],4.17 nM (active)
same,AC50,[10],7.42 nM (active)
same,AC50,[11],23.5 nM (active)
same,AC50,[12],14.8 nM (active)
same,IC50,[13],332 nM (active)
Clc1ccc(COC(Cn2ccnc2)c2ccc(Cl)cc2Cl)c(Cl)c1 (centres undefined),inhibition,[1],16.3%
same,score,[2],-0.06
same,cytochrome c release ratio,[3],0.32
same,inhibition of aggregation,[4],80.3%
same,glutamate uptake change,[5],5.65%
same,aggregation suppression score,[6],0.00246
same,activity remaining,[7],98.2% (inactive)
same,luciferase signal,[14],48 AU (inactive)
CC[C@H]1CN2CC[C@H]1C[C@@H]2[C@@H](O)c1ccnc2ccc(OC)cc12,luciferase signal,[14],16 AU (inactive)
FC(F)(F)c1cccc(N2CCNCC2)c1,inhibition,[1],28.1%
same,score,[2],1.15
same,cytochrome c release ratio,[3],0.84
same,inhibition of aggregation,[4],50%
same,glutamate uptake change,[5],0.29%
same,aggregation suppression score,[6],1.16
same,activity remaining,[7],116% (inactive)
C=C[C@H]1CN2CC[C@H]1C[C@H]2[C@H](O)c1ccnc2ccccc12,fluorescence slope change,[15],71.3% (active)
same,inhibition,[1],21%
same,score,[2],1.18
same,cytochrome c release ratio,[3],0.75
same,inhibition of aggregation,[4],48.7%
same,glutamate uptake change,[5],-2.27%
same,aggregation suppression score,[6],1.28
same,activity remaining,[7],97.1% (inactive)
same,luciferase signal,[14],48 AU (inactive)
COc1ccc2[nH]cc(CCN)c2c1,activity remaining,[7],83.6% (inactive)
same,outcome,[8],inactive
NC(=O)CS(=O)C(c1ccccc1)c1ccccc1 (centres undefined),activity remaining,[7],120% (inactive)
same,luciferase signal,[14],40 AU (inactive)
CC[C@@]1(O)C(=O)OCc2c1cc1n(c2=O)Cc2cc3ccccc3nc2-1,fluorescence slope change,[15],24.5% (inactive)
same,inhibition,[1],-22.8%
same,score,[2],1.92
same,cytochrome c release ratio,[3],0.94
same,inhibition of aggregation,[4],-7.84%
same,glutamate uptake change,[5],-25.7%
same,aggregation suppression score,[6],1.49
same,remaining activity,[16],122% (inactive)
same,activity remaining,[7],107% (inactive)
same,AC50,[9],16.6 nM (active)
same,AC50,[17],46.9 nM (active)
same,outcome,[18],inactive
same,AC50,[12],1480 nM (active)
same,outcome,[13],inactive
same,outcome,[8],inactive
same,luciferase signal,[14],28 AU (inactive)
O=C1CC[C@@]2(O)[C@H]3Cc4ccc(O)c5c4[C@@]2(CCN3CC2CC2)[C@H]1O5,fluorescence slope change,[15],79.9% (active)
same,outcome,[9],inactive
same,outcome,[19],inactive
same,outcome,[17],inactive
same,outcome,[10],inactive
same,outcome,[11],inactive
same,outcome,[18],inactive
same,outcome,[12],inactive
same,outcome,[13],inactive
same,luciferase signal,[14],48 AU (inactive)
O=c1ccc2cc(O[C@@H]3O[C@H](CO)[C@@H](O)[C@H](O)[C@H]3O)c(O)cc2o1,inhibition,[1],-24.4%
same,score,[2],1.12
same,cytochrome c release ratio,[3],0.85
same,inhibition of aggregation,[4],54.9%
same,glutamate uptake change,[5],18.9%
same,aggregation suppression score,[6],1
same,activity remaining,[7],95.9% (inactive)
same,luciferase signal,[14],92 AU (inactive)
COc1ccc(C[C@H]2NC[C@H](O)[C@H]2OC(C)=O)cc1,inhibition,[1],72.2%
same,score,[2],0.1
same,cytochrome c release ratio,[3],0.83
same,inhibition of aggregation,[4],100%
same,glutamate uptake change,[5],-57.2%
same,aggregation suppression score,[6],0.0246
same,remaining activity,[16],125% (inactive)
same,activity remaining,[7],92.2% (inactive)
same,luciferase signal,[14],16 AU (inactive)
O=c1c2ccccc2[se]n1-c1ccccc1,fluorescence slope change,[15],-12.9% (inactive)
same,inhibition,[1],12.1%
same,score,[2],0.32
same,cytochrome c release ratio,[3],1.88
same,inhibition of aggregation,[4],72.2%
same,glutamate uptake change,[5],26.2%
same,aggregation suppression score,[6],0.00636
same,activity remaining,[7],-2.27% (active)
CC[C@@H](CO)NC(=O)[C@@H]1C=C2c3cccc4[nH]cc(c34)C[C@H]2N(C)C1,inhibition,[1],8.64%
same,score,[2],1.38
same,cytochrome c release ratio,[3],0.5
same,inhibition of aggregation,[4],24.4%
same,glutamate uptake change,[5],12.4%
same,aggregation suppression score,[6],1.32
same,remaining activity,[16],127% (inactive)
same,activity remaining,[7],97% (inactive)
same,outcome,[8],inactive
same,luciferase signal,[14],60 AU (inactive)
Cc1nccc2c1[nH]c1ccccc12,remaining activity,[16],108% (inactive)
same,activity remaining,[7],102% (inactive)
same,outcome,[8],inactive
same,luciferase signal,[14],132 AU (inactive)
C=C[C@H]1CN2CC[C@H]1C[C@@H]2[C@@H](O)c1ccnc2ccccc12,luciferase signal,[14],40 AU (inactive)
